# Measured values reported in PubChem BioAssay (Tox21).
# “And” between values parts separate entries of the source, which are not always exact repeats. Identical values can stand only once. Inconclusive results are not listed. Where a call stands in place of a potency, no number is given. A structure can be active in one record and inactive in another. The source made the active and inactive calls. Unless noted, the call rests on the fitted dose curve; in most records, active means well fitted curve in the direction sought with a large enough effect in the repeat runs; inconclusive means weak or mixed curves; inactive means no such curve, though single readings can be large; an effect the other way counts as inactive or inconclusive.
# Legend:
# [1] = qHTS assay to identify small molecule agonists of the hypoxia (HIF-1) signaling pathway - cell viability counter screen (AID 1224844; calls by dose curve; further: nearly all actives have a fitted effect of over 50% in size)
# Outline: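 Viability counter screen: HRE-bla ME-180 cells plated 5 hrs before compound addition, treated 17 hrs at 37C and 5% CO2, then CellTiter-Glo added after the FRET reporter read; luminescence after 30 min.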
# [2] = qHTS assay to identify small molecule agonists of H2AX (AID 1224845; active means well fitted activation curve with a large enough effect in the signal ratio in the repeat runs, not every such curve was filed as active; the % refers to the signal ratio)
# Outline: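 Phospho-H2AX Ser139 measured by HTRF (ex 320 nm; em 665 and 620 nm) after 24 hr antibody incubation. Compounds, 15 concentrations, 0.76% DMSO, were applied to CHO-K1 cells for 3hr at 37C before lysis.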
# [3] = qHTS assay to identify small molecule agonists of the hypoxia (HIF-1) signaling pathway (AID 1224846; active means well fitted activation curve with a large enough effect in the signal ratio in the repeat runs, not every such curve was filed as active; the % refers to the signal ratio)
# Outline: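 Agonist mode reporter screen. ME-180 cells stably expressing bla under HRE control received test compounds in DMSO for 17 hrs (37C, 5% CO2), and beta-lactamase activity was then detected with the CCF4-AM FRET substrate.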
# [4] = qHTS assay to identify small molecule agonists of H2AX - cell viability counter screen (AID 1224847; calls by dose curve; further: nearly all actives have a fitted effect of over 30% in size; further: potency means the concentration at half of the fitted maximal effect)
# Outline: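 CHO-K1 cells plated overnight at 37C, then exposed 3 h at 37C to compounds at 15 concentrations (0.76% DMSO final). Viability by CellTiter-Glo luminescence after 30 min at room temperature.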
# [5] = qHTS RealTime-Glo MT Cell Viability Assay in HepG2 cells - 24 hour (AID 1224867); further: nearly all actives have a fitted effect of over 50% in size; further: potency means the concentration at half of the fitted maximal effect
# Outline: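 Tox21 10K library screened in qHTS format on HepG2 cells carrying RealTime-Glo reagents. Compounds were added after a 5 h preincubation, and the luminescent signal from continuous culture was measured repeatedly during 40 h treatment.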
# [6] = qHTS RealTime-Glo MT Cell Viability Assay in HEK293 cells - 32 hour (AID 1224868); further: nearly all actives have a fitted effect of over 50% in size; further: potency means the concentration at half of the fitted maximal effect
# Outline: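 Luminescence generated by NanoLuc from substrate produced by living HEK293 cells served as the viability signal. Each value reflects the reading at its stated time point during continuous 40 h compound exposure at 37 C.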
# [7] = A CellTox Green Cytotoxicity Assay to monitor cytotoxicity in HEK293 cells - 0 hour (AID 1224869); further: nearly all actives have a fitted effect of over 50% in size
# Outline: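 Dead-cell fluorescence measured kinetically: asymmetric cyanine dye, HEK293, 600 cells/well, 5 h settle, 23 nL cpd/DMSO, 37 C, reads 0–40 h every 8 h.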
# [8] = qHTS RealTime-Glo MT Cell Viability Assay in HepG2 cells - 40 hour (AID 1224870); further: nearly all actives have a fitted effect of over 50% in size; further: potency means the concentration at half of the fitted maximal effect
# Outline: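 Real-time viability: cells seeded at 600 per well together with NanoLuc and cell-permeant prosubstrate, compounds added after 5 h incubation. Luminescence tracked at 0, 8, 16, 24, 32 and 40 h of exposure.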
# [9] = qHTS assay to identify small molecule antagonists of the estrogen related receptor (ERR) signaling pathway from Tox21 library (AID 1224848); further: nearly all actives have a fitted effect of over 50% in size; further: potency means the concentration at half of the fitted maximal effect
# Outline: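 Luciferase luminescence (ONE-Glo, 30 min room temperature) was the read-out. Cells of the NTP-supplied ERR line, 2,000 per well, were given 6 h at 37 C before compound addition in DMSO and 18 h exposure at 37 C.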
# [10] = qHTS assay to identify small molecule agonists of the estrogen related receptor (ERR) signaling pathway from Tox21 library (AID 1224849; calls by dose curve; further: nearly all actives have a fitted effect of over 15% in size); settings: ERR reporter cell line, ONE-Glo luciferase, 18 h
# Outline: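 Quantitative HTS in agonist format: NTP ERR cell line, compounds transferred in DMSO after 6 h plating, 18 h incubation at 37 C, ONE-Glo luminescence endpoint.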
Compound,Potency [1],Potency [2],outcome [3],Potency [4],Potency [5],Potency [6],Potency [7],Potency [8],Potency [9],"activity change, positive = activation ([10]; at 92.4 µM (top of the series))","activity change, positive = activation ([10]; at 42.5 µM (top of the series))"
Clc1nc(Cl)nc(Cl)n1,inactive,inactive,inactive,inactive,inactive,inactive,inactive,inactive,–,–,–
CCC(C)c1cc([N+](=O)[O-])cc([N+](=O)[O-])c1O (stereo not given),inactive,inactive,inactive,inactive and 28.4 µM (active),inactive,inactive,inactive,inactive,inactive and 13.7 µM (active),-0.756% (inactive) and -61% (inactive),–
c1ccc(NNc2ccccc2)cc1,inactive,inactive,inactive,inactive,inactive,inactive,inactive,inactive,inactive,2.54% (inactive) and 6.77% (inactive),–
CCCCNC(=O)n1c(NC(=O)OC)nc2ccccc21,inactive,inactive,inactive,inactive,inactive,–,inactive,inactive,–,–,–
C=C(C)[C@H]1Cc2c(ccc3c2O[C@@H]2COc4cc(OC)c(OC)cc4[C@@H]2C3=O)O1,inactive,inactive,inactive,91 nM (active),27.9 µM (active) and 27.5 µM (active),55.7 nM (active) and 11 nM (active) and 47.7 nM (active),inactive,44.2 µM (active) and 27.5 µM (active),39.1 nM (active) and 9.7 nM (active) and 10.6 nM (active),-64.6% (inactive) and -64.1% (inactive),-51.1% (inactive)
C=C(C)C(=O)OCC1CO1 (stereo not given),inactive,inactive,inactive,inactive,–,inactive,inactive,inactive,inactive,-2.17% (inactive) and 2.32% (inactive),–
CCOc1cc(Oc2ccc(C(F)(F)F)cc2Cl)ccc1[N+](=O)[O-],inactive,inactive,inactive,inactive,–,–,inactive,inactive,–,-29.7% (inactive) and -19.5% (inactive),–
O=P(Oc1ccccc1)(Oc1ccccc1)Oc1ccccc1,inactive,inactive,inactive,89.3 µM (active) and inactive,inactive,inactive,inactive,inactive,–,-19.4% (inactive) and -25.7% (inactive),–
COc1ccc(C(CN(C)C)C2(O)CCCCC2)cc1 (stereo not given),inactive,inactive,inactive,inactive,inactive,inactive,inactive,inactive,–,–,–
Oc1cc(Cl)c(Cl)cc1Cl,inactive,inactive,inactive,100 µM (active) and inactive,inactive,inactive,inactive,inactive,–,–,–
CCN(CC)C(=O)SCc1ccc(Cl)cc1,inactive,inactive,inactive,inactive,inactive,inactive,inactive,inactive,inactive,4.95% (inactive) and 6.33% (inactive),–
C1=Cc2cccc3cccc1c23,inactive,inactive,inactive,inactive,–,inactive,inactive,inactive,inactive,-16.5% (inactive) and -13.1% (inactive),–
CC(C)N(C(=O)SCC(Cl)=C(Cl)Cl)C(C)C,inactive,inactive,inactive,inactive,–,inactive,inactive,inactive,–,–,–
CCCCN(CC)c1c([N+](=O)[O-])cc(C(F)(F)F)cc1[N+](=O)[O-],inactive,inactive,inactive,inactive,–,inactive,inactive,inactive,inactive,-0.494% (inactive) and 5.99% (inactive),–
Cc1ccc2c(c1N)C(=O)c1ccccc1C2=O,inactive,inactive,inactive,inactive,inactive,8.62 µM (active) and 7.76 µM (active),inactive,inactive,inactive,82.1% (active) and 70.5% (active),–
Nc1c(Cl)cc([N+](=O)[O-])cc1Cl,inactive,inactive,inactive,inactive,inactive,inactive,inactive,inactive,30.8 µM (active) and 24.3 µM (active),-38.6% (inactive) and -54.4% (inactive),–
CC(C)c1ccc(CO)cc1,inactive,inactive,inactive,inactive,inactive,inactive,inactive,inactive,inactive,2.78% (inactive) and -0.788% (inactive),–
C=CCc1ccc(OC)cc1,inactive,inactive,inactive,inactive,inactive,inactive,inactive,inactive,–,–,–
CCCCCCCCCCCOC(=O)c1ccccc1C(=O)OCCCCCCCCCCC,inactive,inactive,inactive,inactive,inactive,inactive,inactive,inactive,–,–,–
O=[N+]([O-])c1c(Cl)c(Cl)c(Cl)c(Cl)c1Cl,inactive,inactive,inactive,inactive,–,inactive,inactive,inactive,–,–,–
